These results are taken from PubChem BioAssay (NCATS).

Results filed as inconclusive are left out. Where a call stands in place of a potency, no number is given. Activity calls are given as the source filed them. The call rests on the fitted dose curve; in most records, active means well fitted curve in the direction sought with a large enough effect in the repeat runs; inconclusive means weak or mixed curves; inactive means no such curve, though single readings can be large; an effect the other way counts as inactive or inconclusive.

Cytochrome P450 2D6 (Homo sapiens), sequence (P10635 whole entry, looked up): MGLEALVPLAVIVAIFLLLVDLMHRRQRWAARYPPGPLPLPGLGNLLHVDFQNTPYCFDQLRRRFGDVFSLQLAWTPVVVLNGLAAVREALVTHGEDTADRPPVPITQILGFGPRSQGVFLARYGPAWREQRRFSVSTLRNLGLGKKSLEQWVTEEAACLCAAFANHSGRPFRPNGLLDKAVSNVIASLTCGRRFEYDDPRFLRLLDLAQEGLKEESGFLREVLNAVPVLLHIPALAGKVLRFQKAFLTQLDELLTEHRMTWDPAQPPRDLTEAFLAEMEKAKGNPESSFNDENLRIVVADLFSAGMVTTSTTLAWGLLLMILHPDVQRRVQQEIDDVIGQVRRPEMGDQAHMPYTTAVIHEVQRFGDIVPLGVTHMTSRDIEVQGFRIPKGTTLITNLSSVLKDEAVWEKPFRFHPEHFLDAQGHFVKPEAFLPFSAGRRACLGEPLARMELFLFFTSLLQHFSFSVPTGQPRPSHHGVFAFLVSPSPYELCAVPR
Cytochrome P450 3A4 (Homo sapiens), sequence (P08684 whole entry, looked up): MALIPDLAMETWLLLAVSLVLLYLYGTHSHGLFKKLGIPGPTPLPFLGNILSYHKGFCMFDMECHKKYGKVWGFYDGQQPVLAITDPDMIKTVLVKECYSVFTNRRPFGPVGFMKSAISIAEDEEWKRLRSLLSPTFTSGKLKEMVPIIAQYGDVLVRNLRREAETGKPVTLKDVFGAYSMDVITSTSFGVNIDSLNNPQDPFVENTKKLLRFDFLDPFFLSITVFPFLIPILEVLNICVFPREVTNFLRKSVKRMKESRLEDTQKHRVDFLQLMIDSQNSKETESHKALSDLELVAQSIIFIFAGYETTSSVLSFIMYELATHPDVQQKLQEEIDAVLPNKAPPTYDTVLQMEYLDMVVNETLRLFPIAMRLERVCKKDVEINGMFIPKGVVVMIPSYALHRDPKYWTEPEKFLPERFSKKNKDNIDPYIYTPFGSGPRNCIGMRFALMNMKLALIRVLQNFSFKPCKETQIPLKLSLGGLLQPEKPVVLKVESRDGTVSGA

The first assay has as its target Cytochrome P450 2D6 (Homo sapiens) (UniProt P10635). As to the kind of experiment: Cytochrome P450 family 2 subfamily D member 6 (CYP2D6) small molecule antagonists: luciferase biochemical (cell-free) qHTS assay (AID 1645840). Further: nearly all actives have a fitted effect of over 55% in size. Further: potency means the concentration at half of the fitted maximal effect. The settings on record: P450-Glo CYP2D6 enzyme, luciferin luminescence, 1 h; series mostly up to 57.4 µM. A digest of the protocol: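 P450-Glo CYP2D6 system: proluciferin substrate converted by enzyme to luciferin, read by luminescence proportional to activity. Enzyme-substrate mix with compound 10 min at room temperature, then NADPH regeneration 1 h before detection reagent.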
(In qHTS, concentration-response curves come from the screen itself.)
For the compound `NC[C@H]1O[C@H](O[C@H]2[C@H](O[C@@H]3O[C@H](CO)[C@@H](O)[C@H]3O)C(O)[C@H](N)C[C@@H]2N)[C@H](N)[C@@H](O)[C@@H]1O` (stereo not given in full), the activity change, negative = inhibition is 6.46% [at 11.5 µM] (inactive).

In the case of `Cc1c(C)n(CCN(C)C)c2ccc(C(=O)OCCN(C)C)cc12`, the Potency entry was “inactive”.

For `CCCCN1CCCC1C(=O)Nc1c(C)cc(C)cc1C` (stereo not given), the Potency is 3.89 µM (active).

`CN(C/C=C/c1ccccc1)Cc1cccc2ccccc12`: the Potency is 0.347 µM (active).

Turning to `COc1cc2c(cc1OC)C(C(C(=O)N(CCc1ccc(OC)c(OC)c1OC)CCc1ccc(OC)c(OC)c1OC)c1ccccc1)=NCC2` (stereo not given), the Potency is 12.3 µM (active).

Regarding `O=C1OC2(c3ccc(O)cc3Oc3cc(O)ccc32)c2ccccc21`, the Potency entry is “inactive”.

Take `CCCC(=O)Nc1ccc(OCC(O)CNC(C)C)c(C(C)=O)c1` (stereo not given): the Potency entry was “inactive”.

Turning to `C[C@@H]1C[C@H]2[C@@H]3CCC4=CC(=O)C=C[C@]4(C)[C@@]3(F)[C@@H](O)C[C@]2(C)[C@H]1C(=O)CO`, the Potency result is “inactive”.

On to `CN1CCC(=C2c3ccccc3Sc3ccccc32)CC1`, for which the Potency was 1.38 µM (active).

As for `CC(C)N=C(N)/N=C(\N)Nc1ccc(Cl)cc1`, the Potency is 3.09 µM (active).

In the case of `O=C(Nc1ccc(Cl)c(Cl)c1)C1CC1`, the Potency entry is “inactive”.

For `O=C(CCN1CCC(c2ccccc2)C1)c1ccc2c(c1)OCCO2` (stereo not given), the Potency was 0.977 µM (active).

Consider `CO/N=C1\CN(c2nc3c(cc2F)c(=O)c(C(=O)O)cn3C2CC2)CC1CN` (stereo not given), for which the Potency entry is “inactive”.

As to `CN(C)CC/C=C1\c2ccccc2Sc2ccc(Cl)cc21`, the Potency was 1.23 µM (active).

As for `COC1=CC(=O)C[C@@H](C)[C@]12Oc1c(Cl)c(OC)cc(OC)c1C2=O`, the Potency entry is “inactive”.

Turning to `c1ccc(OCc2ccc(CCCN3CCOCC3)cc2)cc1`, the Potency is 6.92 µM (active).

On to `CN1CCC[C@@H]1c1cccnc1`, for which the Potency entry was “inactive”.

For the compound `NC(=O)C(=O)N/N=C/c1ccc([N+](=O)[O-])o1`, the Potency is 6.17 µM (active).

Another assay addresses Cytochrome P450 3A4 (Homo sapiens) (UniProt P08684). As to the kind of experiment: Cytochrome P450 family 3 subfamily A member 4 (CYP3A4) small molecule antagonists: luciferase qHTS assay (AID 1645841). Further: nearly all actives have a fitted effect of over 45% in size. As to conditions: P450-Glo CYP3A4 enzyme assay, luciferin luminescence; series mostly up to 57.4 µM. Summed up:
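Luminescent CYP3A4 activity readout: compounds plus enzyme-substrate mix 10 min at room temperature, reaction started with NADPH regenerating system for 1 h, stopped with detection reagent, read after 20 min. Ketoconazole served as control.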
Consider `Nc1ccn([C@@H]2O[C@H](CO)[C@@H](O)C2(F)F)c(=O)n1`, for which the compound was called inactive.

As to `CNC(=O)CN(CCN(CCN(CC(=O)[O-])CC(=O)NC)CC(=O)[O-])CC(=O)[O-].O.[Gd+3]`, the outcome was inactive.

With `CC(=O)O[C@]1(C(C)=O)CC[C@H]2[C@@H]3C[C@H](C)C4=CC(=O)CC[C@]4(C)[C@H]3CC[C@@]21C`, the compound was classed as inactive.

With `CN(C/C=C/c1ccccc1)Cc1cccc2ccccc12`, the call was inactive.

As for `CN1CCC(=C2c3ccccc3Sc3ccccc32)CC1`, the result was inactive.

Turning to `O=C(CCN1CCC(c2ccccc2)C1)c1ccc2c(c1)OCCO2` (stereo not given), the result was inactive.

In the case of `CN1CCC[C@@H]1c1cccnc1`, the outcome was inactive.
